Only some compounds are listed: those with a hit (about 7.4% of all), similar ones and a draw of the others.
ELG1 genotoxic: qHTS screen for small molecules that induce genotoxicity in human embryonic kidney (HEK293T) cells expressing luciferase-tagged ELG1; Potency, µM (titrated, usually from 46 µM), inactives show at the highest dose activity change, positive = activation, most hits filed as activators; HEK293T ELG1-luciferase reporter, luminescence, 16 h; 330,000 tested, 1.3% active; further: % of control where 0% means no effect; nearly all actives have a fitted effect of over 60% in size
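Screening used a luciferase reporter fused to human ELG1 in HEK293T cells. Luminescence was read on a CCD plate imager after 16 hr exposure and 30 min ONE-Glo incubation.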
FLuc counter: qHTS profiling assay for firefly luciferase inhibitor/activator using purifed enzyme and Km concentrations of substrates (counterscreen for miR-21 project) | Luciferin 4-monooxygenase (Photinus pyralis), P08659 | purified FLuc, Km substrates, luminescence inhibition | Potency, µM (titrated, usually from 57.5 µM), for the others: at the highest dose activity change, negative = inhibition, actives largely listed as inhibitors | 360,000 tested, 6.9% active;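 further: plate controls were vehicle for no effect and reference inhibitor for full effect; nearly all actives have a fitted effect of over 55% in size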
Target sequence (P08659 whole entry, looked up): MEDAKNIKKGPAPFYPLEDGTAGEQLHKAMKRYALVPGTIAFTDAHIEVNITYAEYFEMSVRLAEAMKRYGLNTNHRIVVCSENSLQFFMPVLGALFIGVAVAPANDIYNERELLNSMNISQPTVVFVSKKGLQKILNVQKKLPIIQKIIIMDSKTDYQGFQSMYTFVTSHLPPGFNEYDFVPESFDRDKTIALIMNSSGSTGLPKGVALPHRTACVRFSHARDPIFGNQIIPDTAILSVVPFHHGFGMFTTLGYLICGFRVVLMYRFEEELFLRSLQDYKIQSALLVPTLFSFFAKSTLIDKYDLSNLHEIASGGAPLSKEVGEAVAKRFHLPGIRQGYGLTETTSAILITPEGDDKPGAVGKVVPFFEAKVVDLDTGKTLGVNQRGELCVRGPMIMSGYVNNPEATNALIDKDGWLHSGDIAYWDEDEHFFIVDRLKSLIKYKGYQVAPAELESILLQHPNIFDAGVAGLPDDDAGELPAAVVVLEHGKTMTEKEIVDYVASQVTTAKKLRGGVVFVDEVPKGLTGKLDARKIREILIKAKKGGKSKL
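Biochemical qHTS of compounds, final roughly 60 µM downward over six points, against 10 nM purified firefly luciferase using Km concentrations of substrates (10 uM D-luciferin, 10 uM ATP) in Tris acetate pH 7.5 buffer; luminescence output.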
Rab9 promoter act: qHTS Assay for Rab9 Promoter Activators | Huh7 Rab9 promoter-luciferase reporter, luminescence, 24 h | Potency, µM (top dose mostly 9.22 µM), inactives show at the highest dose activation, negative = inhibition, most hits filed as activators | 320,000 tested, 2.8% active | AID 485297, 2010; further: % of control where 0% means no effect; nearly all actives have a fitted effect of over 60% in size
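Steps: seed 1500 Huh7 Rab9-luc cells per well, rest 2 h at 37 °C; add compound in DMSO; incubate 24 h; add luciferase reagent, 10 min ambient; read luminescence.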
p53 reactivator: qHTS assay for re-activators of p53 using a Luc reporter. H1299 p53-A138V BP100-luciferase reporter, luminescence, 24 h. Potency, µM (highest dose often 92.2 µM), for the others: top-dose activity change, positive = activation, most hits filed as activators. 320,000 tested, 0.063% active. AID 504706, 2011; further: % of control where 0% means no effect; nearly all actives have a fitted effect of over 45% in size
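p53-null H1299 cells stably carrying temperature-sensitive p53-A138V and a BP100-luciferase reporter were pinned with compounds (4-point, 1:5 series) and held 24 hrs at 37 deg C. Luminescence was read 10 min after detection reagent.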
NPC1 prom act: qHTS Assay for NPC1 Promoter Activators; Huh7 NPC1 promoter luciferase reporter, 24 h; Potency, µM (titrated, usually from 9.22 µM), inactives show at the highest dose activation, usual class: activators; 320,000 tested, 2.4% active; AID 485313, 2010; further: % of control where 0% means no effect; nearly all actives have a fitted effect of over 60% in size
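Compounds in DMSO were transferred onto Huh7 NPC1-luciferase reporter cells pre-incubated 2 h; after 24 h at 37 °C, Amplite reagent was dispensed and luminescence recorded 10 min later.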
SMN2 splice up: qHTS Assay for Enhancers of SMN2 Splice Variant Expression. HEK293 SMN2-luciferase splicing reporter, luminescence, 30-36 h. Potency, µM (titrated, usually from 46.1 µM), without a hit: at the highest dose activity change, positive = activation, most hits filed as activators. 210,000 tested, 2.8% active. AID 1458, 2008; further: % of control where 0% means no effect; nearly all actives have a fitted effect of over 55% in size
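HEK293 cells carry an SMN2 minigene-luciferase reporter in which exon 7 inclusion puts luciferase in frame. Cells were seeded at 2000 cells/well, attached for 10-12 hours, then exposed to compounds for 30-36 hours at 37C before ONE-Glo luminescence.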
* = called active by the depositor; ? = inconclusive; . = no result shown; [ ] = another dose, or the depositor's remark. The call rests on the fitted dose curve; in most records, active means well fitted curve in the direction sought with a large enough effect; inconclusive means small, poorly fitted or top-dose-only effect, or another doubt; inactive means no such curve, though single readings can be large; an effect the other way counts as inactive or inconclusive. Potency means the concentration at half of the fitted maximal effect.

SMILES	ELG1 genotoxic	FLuc counter	Rab9 promoter act	p53 reactivator	NPC1 prom act	SMN2 splice up
Cc1cccc(NC(=O)c2sc(C)nc2C)c1	15.0%	23.9µM*	?	22.4%	?	?
C=CCn1c(C)cc(C(=O)CN2C(=O)NC3(CCCc4ccccc43)C2=O)c1C (stereo not given)	2.9%	19µM*	11.8%	8.6%	0.1%	4.1%
COc1ccc(N/C=C/C(=O)C(C)(C)C)cc1	10.0%	12µM*	-3.5%	2.2%	-0.3%	.
NC(=O)C1CCN(C(=O)CCSCc2ccccc2)CC1	7.9%	-2.7%	6.6%	.	11.6%	.
N/C(=N\OC(=O)Cc1ccccc1[N+](=O)[O-])c1ccccn1	?	?	-10.2%[1.84 µM]	12.6%	7.0%	-16.5%
O=C(CCSCc1ccccc1Cl)N1CCN(c2ccccn2)CC1	3.9%	23.9µM*	?	?	?	4.1%
C/C=C\C=C/C(=O)Nc1cccc(C2=NOC3(C2)C[C@H](C(N)=O)N(C(=O)c2ccc(OC)cc2)C3)c1 (stereo not given in full)	5.0%	15.1µM*	-2.0%	1.2%	1.6%	.
O=C(NNc1nc2ccc(F)cc2s1)c1cccc(F)c1	-6.5%	?	-15.2%	18.9%	9.3%	-21.2%
CCCOc1ccc(-c2c(C(=O)N/N=C(\C)c3ccncc3)nnn2-c2nonc2N)cc1	-2.7%	2.2%	-1.1%	-2.8%	-1.3%	.
CSc1n[nH]c(NCc2ccc(C)cc2)n1	?	23.9µM*	?	?	29.4%	15.8µM*
O=S(=O)(O)c1cc2oc(-c3ccccc3)nc2c2ccccc12	-3.7%	9.53µM*	22.1%	10.8%	15.7%	.
Cc1ccccc1C(=O)Nc1nnc(SCC(=O)NCc2ccco2)s1	2.91µM*	1.69µM*	1.78µM*	6.2%	1.78µM*	.
Fc1ccccc1COc1ccc(C(=S)N2CCCC2)cc1	?	16.9µM*	?	.	?	.
Cc1ccc(NS(=O)(=O)c2c(C)nc3sccn3c2=O)c(Cl)c1	.	8.2%	.	.	.	.
Cc1nn(C)cc1CN(C)C(=O)c1cc(-c2ccccc2)nc2ccc(Br)cc12	-12.4%	21.3µM*	14.8%	-2.5%	2.4%	-11.1%
O=C(c1cc(-c2ccc(O)cc2)on1)N1CCCCCC1	?	13.5µM*	2.51µM*	?	1.26µM*	.
CCCC[C@H]1C[C@@H]1[C@@H]1N(C(C)=O)[C@H](c2cccc(OC)c2)CC12CC2	.	.	.	.	.	-15.7%
Cc1ccc(NC(=O)Nc2cccc(C)n2)cc1	?	2.39µM*	23.6%	?	0.3%	15.8µM*
CCOc1ccc(-c2nn[nH]n2)cc1OCC	1.3%	1.2%	0.7%	-10.6%	-2.1%	3.4%
O=C(NCC1CC1)Nc1ccc(Cl)cc1	?	16.9µM*	?	?	?	.
CNC(=O)c1c(Cl)cnn1-c1ccc(C)cc1	?	12µM*	3.16µM*	13.9%	2.24µM*	.
Cc1ccc(/C=N/Nc2nc(Cl)c(Cl)cc2Cl)s1	?	6.01µM*	?	?	?	?
Nc1ccc2nn(-c3cc([N+](=O)[O-])ccc3O)nc2c1	-4.3%	-0.5%	17.2%	4.5%	11.3%	.
NNC(=O)COc1cccc2cccnc12	-1.6%	-5.0%	1.5%	-3.1%	-2.2%	1.9%
N#Cc1ccccc1N=Cc1ccc(Br)cc1	3.2%	1.51µM*	0.3%	6.3%	-0.2%	-1.6%
O=C(c1ccc2c(c1)OCO2)N1CCc2ccccc2C1	?	21.3µM*	24.3%	8.8%	?	?

Screening data: PubChem, National Center for Advancing Translational Sciences (NCATS)
